The results in this text go back to PubChem BioAssay (NCATS).

SMILES strings stand for the structures. Inconclusive results are not listed. Unmarked numbers belong to inactive results. Calls of active or inactive are those of the source. Unless noted, calls come from the whole dose curve.

Assay [1] is described as follows: Primary qHTS for inhibitors of SARS-S pseudo-typed particle cell entry (AID 1479145). For activity change, negative = inhibition: series mostly up to about 57 µM; % is set by controls: 0 for no effect and ±100 for the full control effect. Note: nearly all actives have a fitted effect of over 45% in size. Note: potency is the fitted concentration of half-maximal effect.
The nature of assay [2]: Primary qHTS for inhibitors of MERS-S pseudo-typed particle cell entry (AID 1479149). For activity change, negative = inhibition: series mostly up to about 57 µM; % is set by controls: 0 for no effect and ±100 for the full control effect. Note: nearly all actives have a fitted effect of over 60% in size. Note: potency is the fitted concentration of half-maximal effect. A general note: qHTS replaces the single test concentration by a dilution series.
The nature of assay [3]: Primary qHTS for Vero E6 cytotoxicity: counterscreen for inhibitors of SARS-S pseudo-typed particle cell entry (AID 1479150).
Assay [4] in a line: Primary qHTS for Huh7 cytotoxicity: counterscreen for inhibitors of MERS-S pseudotyped particle cell entry (AID 1479147). Note: potency is the fitted concentration of half-maximal effect.
A short description of assay [5]: Confirmatory qHTS for VERO E6 Cytotoxicity Assay: Counterscreen for SARS-CoV-2 CPE Assay (AID 1508605). Note: nearly all actives have a fitted effect of over 60% in size. Note: potency is the fitted concentration of half-maximal effect.
A short description of assay [6]: Confirmatory qHTS for activators (rescue) of SARS-CoV-2 Cytopathic Effect (CPE) (AID 1508606). Note: potency is the fitted concentration of half-maximal effect; nearly all actives have a fitted effect of over 70% in size.
A short description of assay [7]: Primary qHTS for inhibitors of La Crosse Virus (LACV) - induced cell death in SH-SY5Y cells (AID 1508616; active = well fitted curve in the direction sought with a large enough effect; an effect the other way counts as inactive or inconclusive;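 note: top concentration of the series differs between compounds; 0% = infected DMSO wells and 100% = uninfected DMSO wells; higher means more rescue of cells from virus-induced death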). In a few lines: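 SH-SY5Y, 6000 cells/well; cpd via pin tool in DMSO; LACV 0.01 MOI; 6 d 37C 5% CO2; ATPLite, 5 min RT; luminescence normalized to ±virus DMSO controls.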
The target of assay [8] is Calcium and integrin-binding protein 1 (Homo sapiens) (UniProt Q99828). Kind of assay: Primary qHTS for Identification of Calcium Integrin Binding Protein 1 (CIB1) Competitor (AID 1508620; active = well fitted curve in the direction sought with a large enough effect; an effect the other way counts as inactive or inconclusive;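 note: GST tagged CIB1 binding a fluorescein labelled alphaIIb integrin peptide tracer; top concentration of the series differs between compounds; % is set by controls: 0 for no effect and ±100 for the full control effect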). In a few lines: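 CIB1-GST (1 uM final) and compound incubated 15 min at room temperature before adding FITC-alphaIIb peptide tracer (100 nM final). Competition for binding read by fluorescence polarization (ex 480, em 540) after another 15 min at room temperature.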

A short description of assay [9]: Primary qHTS for small molecule stabilizers of the endoplasmic reticulum resident proteome: Secreted ER Calcium Modulated Protein (SERCaMP) assay (AID 1508630; active = well fitted curve in the direction sought with a large enough effect; an effect the other way counts as inactive or inconclusive; note: % is set by controls: 0 for no effect and ±100 for the full control effect). In a few lines: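 The SH-SY5Y reporter protocol was run at 3 concentrations up to 38.3 uM (primary) or 11 concentrations (follow-up): 16 h compound, 100 nM thapsigargin for 4 h, then extracellular luciferase luminescence.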

Assay [10] concerns the target Cytochrome P450 2D6 (Homo sapiens) (UniProt P10635). Kind of assay: Cytochrome P450 family 2 subfamily D member 6 (CYP2D6) small molecule antagonists: luciferase biochemical (cell-free) qHTS assay (AID 1645840; active = well fitted curve in the direction sought with a large enough effect in the repeat runs; an effect the other way counts as inactive or inconclusive; note: potency is the fitted concentration of half-maximal effect; nearly all actives have a fitted effect of over 55% in size). In outline:
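P450-Glo CYP2D6 system: proluciferin substrate converted by enzyme to luciferin, read by luminescence proportional to activity. Enzyme-substrate mix with compound 10 min at room temperature, then NADPH regeneration 1 h before detection reagent.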

Sequence of Calcium and integrin-binding protein 1 (Homo sapiens) (Q99828 whole entry, looked up): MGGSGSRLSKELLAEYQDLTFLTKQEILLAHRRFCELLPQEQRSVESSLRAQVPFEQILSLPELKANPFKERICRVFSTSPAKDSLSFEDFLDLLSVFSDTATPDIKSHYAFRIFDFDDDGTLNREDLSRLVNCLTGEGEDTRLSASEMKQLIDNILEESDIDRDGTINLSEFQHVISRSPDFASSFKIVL
Sequence of Cytochrome P450 2D6 (Homo sapiens) (P10635 whole entry, looked up): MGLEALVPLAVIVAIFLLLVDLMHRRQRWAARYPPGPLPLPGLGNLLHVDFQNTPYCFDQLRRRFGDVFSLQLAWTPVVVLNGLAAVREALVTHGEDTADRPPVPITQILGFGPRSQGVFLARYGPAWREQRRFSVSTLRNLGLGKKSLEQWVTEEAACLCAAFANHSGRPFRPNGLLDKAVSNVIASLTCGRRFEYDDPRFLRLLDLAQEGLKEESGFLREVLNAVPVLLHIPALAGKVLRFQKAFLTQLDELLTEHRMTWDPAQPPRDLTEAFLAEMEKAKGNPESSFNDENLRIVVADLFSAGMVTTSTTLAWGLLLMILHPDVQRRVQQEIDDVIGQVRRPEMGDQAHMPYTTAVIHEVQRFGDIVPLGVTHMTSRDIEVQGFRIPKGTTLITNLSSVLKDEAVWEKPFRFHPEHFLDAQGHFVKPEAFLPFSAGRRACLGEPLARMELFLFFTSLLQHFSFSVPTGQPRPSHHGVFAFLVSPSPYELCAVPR

`NC(=O)N/N=C/c1ccc([N+](=O)[O-])o1`: the Potency result in [1], in assay [2] and in assay [3] was “inactive” in each case.
Turning to `CC[C@@]1(O)C(=O)OCc2c1cc1n(c2=O)Cc2cc3c(CN(C)C)c(O)ccc3nc2-1`, the Potency in assay [1] is 3.16 µM (active). The Potency entry in [4] and in assay [3] was “inactive” each time.
As for `Nc1[nH]c(=O)ncc1F`, the Potency entry in assay [1], in assay [4] and in assay [3] was “inactive” throughout.
For `CC(C)C[C@H](NC(=O)[C@H](Cc1ccccc1)NC(=O)c1cnccn1)B(O)O`, the Potency entry in assay [1] and in assay [2] was “inactive” in each case.
As to `Clc1ccc2c(c1)C(N1CCNCC1)=Nc1ccccc1O2`, the Potency result in assay [1], in assay [4], in [2], in assay [3] and in [5] was “inactive” throughout.
Regarding `Cc1ccc(-n2[nH]c(C)c(N=Nc3cccc(-c4cccc(C(=O)O)c4)c3O)c2=O)cc1C`, the Potency entry in assay [1] and in assay [3] was “inactive” in each case.
With `CCCCc1oc2ccc(NS(C)(=O)=O)cc2c1C(=O)c1ccc(OCCCN(CCCC)CCCC)cc1`, the Potency in [1] was 22.4 µM (active); in assay [2], 17.8 µM (active).
`O=C(c1ccc(OCCN2CCCCC2)cc1)c1c(-c2ccc(O)cc2)sc2cc(O)ccc12`: the Potency was 20 µM (active) in assay [1] and 11.2 µM (active) in assay [2]. Further, in assay [3], the Potency entry is “inactive”.
On to `Cn1c(=O)c2c(ncn2CC(O)CO)n(C)c1=O` (centres undefined), for which the Potency entry in [1], in assay [4] and in [3] was “inactive” each time.
In the case of `NNc1nncc2ccccc12`, the Potency entry in [1] and in [2] was “inactive” in each case.
With `COc1ccccc1Oc1c(NS(=O)(=O)c2ccc(C(C)(C)C)cc2)nc(-c2ncccn2)nc1OCCO`, the Potency entry in assay [1], in [4] and in [3] was “inactive” in each case.
Regarding `CCC[C@H](N[C@@H](C)C(=O)N1[C@H](C(=O)O)C[C@@H]2CCCC[C@@H]21)C(=O)OCC`, the Potency entry in assay [1], in assay [4] and in [3] was “inactive” each time.
With `O=C(O)c1ccc(-n2nc(-c3ccccc3O)nc2-c2ccccc2O)cc1`, the Potency result in [1] and in assay [3] was “inactive” each time.
On to `Cc1ccc(NC(=O)c2ccc(CN3CCN(C)CC3)cc2)cc1Nc1nccc(-c2cccnc2)n1`, for which the Potency in [1] was 12.6 µM (active); in assay [6], 8.91 µM (active). The Potency entry in [4], in assay [3] and in assay [5] was “inactive” in each case.
`CNCC[C@@H](Oc1ccccc1C)c1ccccc1`: the Potency entry in assay [1] and in [3] was “inactive” in each case.
Consider `CC(C)C[C@H](NC(=O)[C@H](CCc1ccccc1)NC(=O)CN1CCOCC1)C(=O)N[C@@H](Cc1ccccc1)C(=O)N[C@@H](CC(C)C)C(=O)[C@@]1(C)CO1`, for which the Potency in assay [1] is 1 µM (active). The Potency result in assay [2] was “inactive”.
`CC(=O)N(O)CCCCCNC(=O)CCC(=O)N(O)CCCCCNC(=O)CCC(=O)N(O)CCCCCN`: the Potency entry in assay [1], in assay [2] and in assay [3] was “inactive” in each case.
`CCOC(=O)N1CCC(=C2c3ccc(Cl)cc3CCc3cccnc32)CC1`: the Potency result in assay [1], in assay [4] and in assay [3] was “inactive” each time.
As to `CCCC(CCC)C(=O)O`, the Potency entry in assay [1], in assay [4] and in assay [3] was “inactive” in each case.
Consider `Nc1nc(N)c2nc(-c3ccccc3)c(N)nc2n1`, for which the Potency result in assay [1], in assay [2] and in [3] was “inactive” each time.
For the molecule `CN1CCC[C@@H]1CCO[C@](C)(c1ccccc1)c1ccc(Cl)cc1`, the Potency was 10 µM (active) in [1], 4.47 µM (active) in [2] and 10 µM (active) in [6]. In addition, the Potency result in [3] and in assay [5] was “inactive” each time.
As to `CCCCNc1ccc(C(=O)OCCOCCOCCOCCOCCOCCOCCOCCOCCOC)cc1`, the Potency entry in assay [1], in assay [4] and in [3] was “inactive” throughout.
Regarding `CCCN1C[C@H](CSC)C[C@@H]2c3cccc4[nH]cc(c34)C[C@H]21`, the Potency result in assay [1], in assay [4] and in assay [3] was “inactive” each time.
As to `Oc1ccc(Cl)cc1Cc1ccccc1`, the Potency result in assay [1], in assay [4], in assay [2], in assay [3], in [7] and in assay [8] was “inactive” in each case. The result in assay [9] was inactive. Besides, the Potency in [10] was 29.4 µM (active).
`COC(=O)[C@H]1[C@H]2C[C@@H]3c4[nH]c5cc(OC)ccc5c4CCN3C[C@H]2C[C@@H](OC(=O)c2cc(OC)c(OC)c(OC)c2)[C@@H]1OC`: the Potency result in assay [1], in assay [4], in assay [3] and in [5] was “inactive” in each case. Further, the Potency in [6] was 10 µM (active).
For `Cc1c(O)cccc1C(=O)N[C@@H](CSc1ccccc1)[C@H](O)CN1C[C@H]2CCCC[C@H]2C[C@H]1C(=O)NC(C)(C)C`, the Potency entry in assay [1], in [4], in assay [2] and in assay [3] was “inactive” each time. Also, the Potency in assay [5] is 12.6 µM (active); in assay [6] it was 3.16 µM (active).
With `COc1c(C)c2c(c(O)c1C/C=C(\C)CCC(=O)O)C(=O)OC2`, the Potency entry in assay [1] and in [3] was “inactive” throughout.
For the molecule `CN1C(=O)CC(C)(c2ccccc2)C1=O` (centres undefined), the Potency entry in [1], in assay [4] and in assay [3] was “inactive” each time.
Take `Cn1cnc([N+](=O)[O-])c1Sc1ncnc2nc[nH]c12`: the Potency entry in assay [1], in assay [4] and in assay [3] was “inactive” each time.
For `O=c1c(O)c(-c2ccc(O)c(O)c2)oc2cc(O)cc(O)c12`, the Potency result in assay [1], in assay [4] and in assay [3] was “inactive” in each case.
Turning to `CCN(CC)CCCC(C)Nc1ccnc2cc(Cl)ccc12` (centres undefined), the Potency entry in [1], in [4] and in assay [3] was “inactive” in each case.
On to `O=C1c2cccc3c2[C@H](CCC3)CN1[C@@H]1CN2CCC1CC2`, for which the Potency entry in [1], in assay [4] and in assay [3] was “inactive” in each case.
In the case of `O=C1CCc2ccc(OCCCCN3CCN(c4cccc(Cl)c4Cl)CC3)cc2N1`, the Potency entry in assay [4] and in assay [3] was “inactive” throughout. Moreover, the Potency in assay [2] was 11.2 µM (active).
As to `NC1[C@H]2CN(c3nc4c(cc3F)c(=O)c(C(=O)O)cn4-c3ccc(F)cc3F)C[C@@H]12` (some centres undefined), the Potency entry in assay [4], in assay [2] and in assay [3] was “inactive” throughout.
With `CC(C)c1c(C(=O)Nc2ccccc2)c(-c2ccccc2)c(-c2ccc(F)cc2)n1CC[C@@H](O)C[C@@H](O)CC(=O)O`, the Potency entry in assay [4] and in assay [2] was “inactive” in each case.
Turning to `CCN(CC)CCNC(=O)c1c(C)[nH]c(/C=C2\C(=O)Nc3ccc(F)cc32)c1C`, the Potency is 31.6 µM (active) in assay [4] and 11.2 µM (active) in [2].
Taken in the same sequence, the figures for `CC(C)C(=O)Nc1ccc([N+](=O)[O-])c(C(F)(F)F)c1` were “inactive” and 22.4 µM (active).
For `COc1ccc(-c2cc(=S)ss2)cc1`, the Potency result in [4] and in assay [2] was “inactive” throughout.
`CNS(=O)(=O)CCc1ccc2[nH]cc(C3CCN(C)CC3)c2c1`: the Potency entry in assay [4], in assay [2] and in [3] was “inactive” in each case.
Regarding `CN1CCN(C2=Nc3cc(Cl)ccc3Nc3ccccc32)CC1`, the Potency result in assay [4], in [2] and in assay [3] was “inactive” each time.
Regarding `COC(=O)Nc1nc2ccc(C(=O)c3ccccc3)cc2[nH]1`, the Potency entry in assay [4], in [2] and in [3] was “inactive” each time.
Consider `COc1cc(Nc2c(C#N)cnc3cc(OCCCN4CCN(C)CC4)c(OC)cc23)c(Cl)cc1Cl`, for which the Potency in assay [4] was 28.2 µM (active).
As to `Cc1cc2c(s1)Nc1ccccc1N=C2N1CCN(C)CC1`, the Potency entry in assay [4], in [2] and in assay [3] was “inactive” throughout.
Turning to `CCN(CCO)CCCC(C)Nc1ccnc2cc(Cl)ccc12` (centres undefined), the outcome in assay [4] and in assay [3] was “inactive [at 5.34 µM]” each time. For the same molecule, in assay [2], the activity change, negative = inhibition was 3.49% [at 5.34 µM].
As for `CCCCc1nc(Cl)c(CO)n1Cc1ccc(-c2ccccc2-c2nn[nH]n2)cc1`, the Potency result in assay [4], in assay [2] and in assay [3] was “inactive” in each case.
As for `COc1ccc([C@@H]2Sc3ccccc3N(CCN(C)C)C(=O)[C@@H]2OC(C)=O)cc1`, the Potency result in [4], in [2] and in [3] was “inactive” throughout.
On to `CCC1C(=O)OCC1Cc1cncn1C` (centres undefined), for which the Potency result in [4], in [2] and in assay [3] was “inactive” in each case.
Take `Cc1cccc(Nc2ccccc2C(=O)O)c1C`: the Potency result in [4], in [2] and in assay [3] was “inactive” each time.
Regarding `CN1CCN(CCCN2c3ccccc3Sc3ccc(Cl)cc32)CC1`, the Potency in [1] is 22.4 µM (active); in assay [5], 20 µM (active). Further, in assay [3], the Potency result was “inactive”.
